Results filed as inconclusive are left out. The source made the active and inactive calls. How the source made its calls, unless noted: active means hit-call score of the fitted dose curve at least 0.9, where 1 is the maximum; inactive means score below 0.9.

Broadly, the AC50 is the midpoint of the concentration-response curve, whichever way the signal moves.

The nature of assay [1]: CEETOX_H295R_ESTRADIOL_noMTC: CeeTox H295R High-throughput Steroidogenesis Assay for Estradiol, maximum tolerated concentration (MTC) filtered results only (AID 2283919). To be noted: actives raise or lower the signal. A digest of the protocol:
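H295R human adrenal cells pre-stimulated 48 h with 10 uM forskolin, then exposed 48 h to chemical (0.1% DMSO final). Estradiol in medium measured by HPLC-MS/MS after MTBE extraction and dansyl derivatization; bidirectional fit versus DMSO, concentrations not MTT-filtered.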

A short description of assay [2]: CEETOX_H295R_PROG_noMTC: CeeTox H295R High-throughput Steroidogenesis Assay for Progesterone (PROG), maximum tolerated concentration (MTC) filtered results only (AID 2283920). To be noted: actives raise or lower the signal. A digest of the protocol: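 H295R cells; forskolin 10 uM x 48 h prestim; test cpd 48 h, 0.1% DMSO final; media progesterone via LC-MS/MS; bidirectional fit vs DMSO; no MTT-based MTC filter applied.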

A short description of assay [3]: CEETOX_H295R_ESTRONE_noMTC: CeeTox H295R High-throughput Steroidogenesis Assay for Estrone, maximum tolerated concentration (MTC) filtered results only (AID 2283921). To be noted: actives raise or lower the signal. A digest of the protocol:
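H295R cells prestimulated 48 h with 10 uM forskolin, then exposed 48 h to chemical in 0.1% DMSO; medium estrone measured by HPLC-MS/MS after MTBE extraction and dansyl derivatization, fitted bidirectionally versus DMSO without MTT-based MTC filtering.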

In assay [4] the target is PGR (gene 5241) (UniProt P06401). Put plainly: TOX21_PR_BLA_Followup_Agonist_ratio: Tox21 HEK293 Progesterone Receptor (PR) Agonism Beta-lactamase Follow-Up Assay, Ratio (AID 2283933; active means hit-call score of the fitted dose curve at least 0.9, where 1 is the maximum). The essentials:
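HEK293T PR-UAS-bla, 2% CS-FBS; 6 hr preincubation, cpd/DMSO pinned, 16 hr 37C/5% CO2; LiveBLAzer B/G 2 hr RT; FRET ch2/ch1 ratio, agonist direction vs DMSO. Viability by CellTiter-Glo in same wells.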

The target is the same in assay [5]. Put plainly: TOX21_PR_LUC_Followup_Agonist: Tox21 HEK293 Progesterone Receptor (PR) Agonism Luciferase Follow-Up Assay (AID 2283937). The essentials:
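Cells: HEK293-PR-A-luc, 3,000/well, 10% charcoal-stripped FBS assay medium. Compound added after 5 h; 16 h, 37C, 0% CO2. ONE-Glo luciferase, luminescence. Positive fit vs DMSO.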

The target of assay [6] is Thyroid hormone receptor alpha (Rattus norvegicus) + Thyroid hormone receptor beta (Rattus norvegicus) (UniProt P18113+P63059). As to the kind of experiment: TOX21_TR_LUC_GH3_Agonist_Followup: Tox21 GH3 Thyroid Hormone Receptor Agonism Luciferase Follow-Up Assay (AID 2283939; active means hit-call score of the fitted dose curve at least 0.9, where 1 is the maximum). The essentials:
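Rat GH3 cells (1,500/well) in serum-free assay medium, treated with 15-point series, 92 uM to 5 nM final, for 24 h at 37C. Luciferase via ONE-Glo luminescence; gain of signal fitted against DMSO, T3 positive control.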

Chain of PGR (gene 5241) (P06401 whole entry, looked up): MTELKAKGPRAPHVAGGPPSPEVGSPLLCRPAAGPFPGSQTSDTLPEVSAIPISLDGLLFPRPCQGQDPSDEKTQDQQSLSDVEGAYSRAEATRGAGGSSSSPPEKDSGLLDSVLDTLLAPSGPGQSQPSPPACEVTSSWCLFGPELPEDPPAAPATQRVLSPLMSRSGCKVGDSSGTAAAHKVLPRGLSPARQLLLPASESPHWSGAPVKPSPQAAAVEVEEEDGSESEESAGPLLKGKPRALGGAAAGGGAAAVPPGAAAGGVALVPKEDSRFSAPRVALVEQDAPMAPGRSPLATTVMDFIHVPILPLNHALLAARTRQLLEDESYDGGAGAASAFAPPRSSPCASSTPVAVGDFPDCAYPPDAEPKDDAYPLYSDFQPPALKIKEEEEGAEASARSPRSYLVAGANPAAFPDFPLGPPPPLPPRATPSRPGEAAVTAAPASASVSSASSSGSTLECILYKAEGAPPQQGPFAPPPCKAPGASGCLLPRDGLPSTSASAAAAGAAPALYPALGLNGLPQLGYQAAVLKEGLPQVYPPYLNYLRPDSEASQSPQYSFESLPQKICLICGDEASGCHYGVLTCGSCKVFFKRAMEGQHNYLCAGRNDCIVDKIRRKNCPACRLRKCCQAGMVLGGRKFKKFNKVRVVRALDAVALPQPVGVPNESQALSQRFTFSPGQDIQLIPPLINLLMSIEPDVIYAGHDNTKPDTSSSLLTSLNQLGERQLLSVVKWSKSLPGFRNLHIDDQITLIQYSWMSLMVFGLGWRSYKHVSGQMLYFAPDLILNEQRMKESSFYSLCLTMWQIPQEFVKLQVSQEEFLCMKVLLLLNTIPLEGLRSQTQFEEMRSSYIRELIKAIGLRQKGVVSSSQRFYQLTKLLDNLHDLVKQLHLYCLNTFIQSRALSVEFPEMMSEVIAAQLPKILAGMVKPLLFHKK
Chain of Thyroid hormone receptor alpha (Rattus norvegicus) + Thyroid hormone receptor beta (Rattus norvegicus) (P63059 whole entry, looked up): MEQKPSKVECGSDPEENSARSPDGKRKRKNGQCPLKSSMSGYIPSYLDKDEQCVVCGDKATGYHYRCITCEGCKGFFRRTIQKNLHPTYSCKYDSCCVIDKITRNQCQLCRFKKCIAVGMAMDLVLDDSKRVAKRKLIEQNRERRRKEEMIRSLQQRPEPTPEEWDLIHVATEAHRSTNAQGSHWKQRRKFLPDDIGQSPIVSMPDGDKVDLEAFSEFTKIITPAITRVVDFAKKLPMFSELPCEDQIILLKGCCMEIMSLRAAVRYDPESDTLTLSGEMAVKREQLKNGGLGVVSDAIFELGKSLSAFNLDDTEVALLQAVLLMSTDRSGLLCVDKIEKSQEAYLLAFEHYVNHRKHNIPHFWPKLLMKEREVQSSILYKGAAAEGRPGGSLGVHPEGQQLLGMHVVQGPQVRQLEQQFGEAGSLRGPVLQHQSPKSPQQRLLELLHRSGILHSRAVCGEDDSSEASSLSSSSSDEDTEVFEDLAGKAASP
Chain of Thyroid hormone receptor alpha (Rattus norvegicus) + Thyroid hormone receptor beta (Rattus norvegicus) (P18113 whole entry, looked up): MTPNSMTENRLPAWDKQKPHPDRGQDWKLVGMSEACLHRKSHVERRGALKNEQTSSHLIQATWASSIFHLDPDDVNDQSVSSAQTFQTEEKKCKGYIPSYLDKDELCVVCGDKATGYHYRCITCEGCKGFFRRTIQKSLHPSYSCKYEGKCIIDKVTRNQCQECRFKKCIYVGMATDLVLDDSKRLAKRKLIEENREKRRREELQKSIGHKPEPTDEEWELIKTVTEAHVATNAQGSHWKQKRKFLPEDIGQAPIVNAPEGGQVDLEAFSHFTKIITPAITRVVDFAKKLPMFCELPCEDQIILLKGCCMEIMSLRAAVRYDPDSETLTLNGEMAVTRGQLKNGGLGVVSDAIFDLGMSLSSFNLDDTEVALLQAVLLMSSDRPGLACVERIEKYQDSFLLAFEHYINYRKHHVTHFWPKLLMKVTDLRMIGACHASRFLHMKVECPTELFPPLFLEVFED

As for `Cc1oc(-c2ccccc2)nc1CCOc1cccc2c1ccn2CCC(=O)O`, the compound was called inactive in assay [1] and in assay [3]. The AC50 in assay [2] is 12.9 µM (active).
In the case of `C=CCOC(=O)c1ccccc1C(=O)OCC=C`, the call in assay [2] was inactive.
On to `CCc1c(C(=O)NN2CCCCC2)nn(-c2ccc(Cl)cc2Cl)c1-c1ccc(Br)cc1`, for which the result in assay [4] and in assay [5] was inactive.
`CCOc1ccc2c(c1)C(C)=CC(C)(C)N2`: the outcome in assay [4] and in assay [5] was inactive.
For `CCCCCCCCCCC`, in assay [6], the result was inactive.
